Values joined by “and” are separate entries in the source; they are usually repeats but may differ in a detail not shown here. Identical values can stand only once. Compounds without any hit were thinned out: in the full panel of roughly 79,000, 15% have a hit. The source holds several records for some structures; these can differ, active in one and inactive in another. Active and inactive are the calls of the source. Cut-off read from the data, not from the text of the source: active = growth inhibition above about 70%; inactive = the rest.
Legend:
[1] = NCI Yeast Anticancer Drug Screen. Data for the rad50 strain (AID 155);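 note: 0% = growth of vehicle-only cultures of the same strain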; conditions: S. cerevisiae rad50 strain growth inhibition, stronger effect = higher value
Outline: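 Compounds were tested on a yeast strain with an engineered DNA damage repair alteration; the reported value is growth inhibition normalised to vehicle treatment.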

[2] = NCI Yeast Anticancer Drug Screen. Data for the mec2-1 strain (AID 157); conditions: S. cerevisiae mec2-1 strain, stronger effect = higher value
Outline: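 Strain: mec2-1 (DNA repair/cell cycle alteration). Compound exposure, then growth measured; inhibition expressed relative to vehicle.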

[3] = NCI Yeast Anticancer Drug Screen. Data for the sgs1 mgt1 strain (AID 161);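 note: 0% = growth of cultures given vehicle only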; conditions: S. cerevisiae sgs1 mgt1 strain, stronger effect = higher value
Outline: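 Read-out: growth inhibition vs vehicle controls. Cells: mutant yeast strain deficient in DNA damage repair.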

[4] = NCI Yeast Anticancer Drug Screen. Data for the cln2 rad14 strain (AID 165);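 note: 0% = growth equal to vehicle treated cultures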; conditions: S. cerevisiae cln2 rad14 strain, stronger effect = higher value
Outline: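 Compounds are applied to the cln2 rad14 yeast strain, and growth is then compared with that of vehicle-treated cultures to give inhibition.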

[5] = NCI Yeast Anticancer Drug Screen. Data for the bub3 strain (AID 167); conditions: S. cerevisiae bub3 mutant strain, stronger effect = higher value
Outline: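 Growth of a checkpoint-deficient yeast mutant is measured after compound exposure. Values represent inhibition relative to vehicle.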

[6] = NCI Yeast Anticancer Drug Screen. Data for the mlh1 rad18 strain (AID 175); conditions: S. cerevisiae mlh1 rad18 strain growth inhibition, stronger effect = higher value
Outline: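 Read-out is yeast growth inhibition, calculated against vehicle-only controls. The compound was applied to a strain engineered with DNA damage repair alterations.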

[7] = at 5.0 µM (retest, dose inferred, filed as 0.5)
[8] = at 50.0 µM (retest, dose inferred, filed as 5.0)

Compound | growth inhibition [1, 7] | growth inhibition [1, 8] | growth inhibition ([1]; at 50.0 µM) | growth inhibition [2, 7] | growth inhibition [2, 8] | growth inhibition ([2]; at 50.0 µM) | growth inhibition [3, 7] | growth inhibition [3, 8] | growth inhibition ([3]; at 50.0 µM) | growth inhibition [4, 7] | growth inhibition [4, 8] | growth inhibition ([4]; at 50.0 µM) | growth inhibition [5, 7] | growth inhibition [5, 8] | growth inhibition ([5]; at 50.0 µM) | growth inhibition [6, 7] | growth inhibition [6, 8] | growth inhibition ([6]; at 50.0 µM)
CCCCCCC(C)CC(CCCCCC)NCCOC(=O)c1ccc([N+](=O)[O-])cc1 (centres undefined) | 34% (inactive) and 18% (inactive) | 98% (active) and 97% (active) | 98.8% (active) and 99.2% (active) | 40% (inactive) and 22% (inactive) | 99% (active) | 99.3% (active) and 99.5% (active) | 80% (active) and 42% (inactive) | 99% (active) | 99.2% (active) and 99.5% (active) | 14% (inactive) and 2% (inactive) | 98% (active) | 98.5% (active) and 99.1% (active) | 19% (inactive) and 6% (inactive) | 99% (active) and 98% (active) | 98.7% (active) and 99.3% (active) | 72% (active) and 68% (inactive) | 99% (active) and 98% (active) | 99% (active) and 99.5% (active)
C[Si]1(C)CN(CCN)C[Si](C)(C)O1 | 3% (inactive) | 2% (inactive) | -3.85% (inactive) and 55.5% (inactive) | 1% (inactive) | 9% (inactive) | 4.25% (inactive) and 49.5% (inactive) | 2% (inactive) | 0% (inactive) | -15.4% (inactive) and 76.5% (active) | 2% (inactive) | -3% (inactive) | -20.3% (inactive) and 45% (inactive) | -2% (inactive) | -4% (inactive) | -3.65% (inactive) and 68.4% (inactive) | 0% (inactive) | -2% (inactive) | -1.3% (inactive) and 62.6% (inactive)
CC[N](CC)[Ge]([CH2]C)[CH2]C.C[CH2][Ge]([CH2]C)[CH2]C | 40% (inactive) | 99% (active) | 87% (active) | 19% (inactive) | 100% (active) | 90.3% (active) | 32% (inactive) | 99% (active) | 90% (active) | 54% (inactive) | 98% (active) | 92.5% (active) | 24% (inactive) | 99% (active) | 90% (active) | 37% (inactive) | 99% (active) | 92.3% (active)
Cc1c(N)nc(C(CC(N)=O)NCC(N)C(N)=O)nc1C(=O)NC(C(=O)NC(C)C(O)C(C)C(=O)NC(C(=O)NCCc1nc(-c2nc(C(=O)NCCCNCCCCN)cs2)cs1)C(C)O)C(OC1OC(CO)C(O)C(O)C1OC1OC(CO)C(O)C(OC(N)=O)C1O)c1cnc[nH]1 (centres undefined) | 92% (active) | 98% (active) | 99% (active) and 88.6% (active) | 37% (inactive) | 98% (active) | 99.2% (active) and 88.1% (active) | 77% (active) | 98% (active) | 99% (active) and 88.2% (active) | 65% (inactive) | 98% (active) | 97.7% (active) and 86.5% (active) | 76% (active) | 98% (active) | 99% (active) and 87.9% (active) | 94% (active) | 98% (active) | 98.9% (active) and 90% (active)
O=C1C=CC(=O)C(c2ccc3ccccc3c2)=C1 | 90% (active) | 98% (active) | 99% (active) | 96% (active) | 99% (active) | 99.1% (active) | 85% (active) | 99% (active) | 99.2% (active) | 73% (active) | 98% (active) | 98.8% (active) | 91% (active) | 97% (active) | 99% (active) | 97% (active) | 99% (active) | 99% (active)
OC(CN1CCCCC1)c1cc(-c2ccc(Cl)cc2)nc2cc(Cl)ccc12 (centres undefined) | -6% (inactive) | 99% (active) | 90.5% (active) | -13% (inactive) | 100% (active) | 92.7% (active) | -4% (inactive) | 100% (active) | 99.5% (active) | -7% (inactive) | 99% (active) | 95.6% (active) | -7% (inactive) | 99% (active) | 99.4% (active) | 18% (inactive) | 99% (active) | 99.2% (active)
O=[N+]([O-])c1ccc(N/N=C(/C=N/Nc2ccc([N+](=O)[O-])cc2)C(O)C(O)C(O)CO)cc1 (centres undefined) | 44% (inactive) and 67% (inactive) | 97% (active) and 96% (active) | 97.7% (active) and 97.2% (active) | 48% (inactive) and 55% (inactive) | 99% (active) and 98% (active) | 97.8% (active) and 97.7% (active) | 44% (inactive) and 79% (active) | 98% (active) | 97.7% (active) and 97% (active) | 10% (inactive) and 27% (inactive) | 94% (active) and 96% (active) | 98% (active) and 97.8% (active) | 73% (active) and 90% (active) | 98% (active) | 98.2% (active) and 98.9% (active) | 70% (active) and 77% (active) | 98% (active) | 98.2% (active) and 97.6% (active)
O=C(CCl)Nc1ccc(C(=O)N/N=C/c2ccc(Cl)cc2)cc1 | 57% (inactive) | 90% (active) | -8.7% (inactive) | 26% (inactive) | 65% (inactive) | -32.9% (inactive) | 42% (inactive) | 70% (active) | -21.8% (inactive) | 23% (inactive) | 57% (inactive) | 7.05% (inactive) | 45% (inactive) | 82% (active) | -14.4% (inactive) | 41% (inactive) | 80% (active) | -27.7% (inactive)

From PubChem BioAssay (NCI)
